Measurements taken from PubChem BioAssay (Tox21).
Inconclusive results are not listed. Activity calls are given as the source filed them. Unless noted, calls follow the shape of the dose curve; as a rule, active = well fitted curve in the direction sought with a large enough effect in the repeat runs; inconclusive = weak or mixed curves; inactive = no such curve, though single readings can be large; an effect the other way counts as inactive or inconclusive.

What was measured:
[1] = qHTS assay to identify small molecule antagonists of the androgen receptor (AR) signaling pathway using the MDA cell line in the presence of 0.5 nM R1881 - cell viability counter screen (AID 1259242); also: nearly all actives have a fitted effect of over 45% in size
Summary of the method: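 Cells seeded at 3,000/well and allowed 5 hr at 37C, 0% CO2 before compound transfer and R1881 (0.5 nM final) addition; 16 hr later, live-cell protease fluorescence indicated cytotoxicity.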

[2] = target: Estrogen receptor (Homo sapiens) (UniProt P03372); test: qHTS assay to identify small molecule antagonists of the estrogen receptor alpha (ER-alpha) signaling pathway using the BG1 cell line in the presence of 0.1 nM 17-beta-estradiol (AID 1259244); also: nearly all actives have a fitted effect of over 50% in size
Estrogen receptor (Homo sapiens), sequence (P03372 whole entry, looked up): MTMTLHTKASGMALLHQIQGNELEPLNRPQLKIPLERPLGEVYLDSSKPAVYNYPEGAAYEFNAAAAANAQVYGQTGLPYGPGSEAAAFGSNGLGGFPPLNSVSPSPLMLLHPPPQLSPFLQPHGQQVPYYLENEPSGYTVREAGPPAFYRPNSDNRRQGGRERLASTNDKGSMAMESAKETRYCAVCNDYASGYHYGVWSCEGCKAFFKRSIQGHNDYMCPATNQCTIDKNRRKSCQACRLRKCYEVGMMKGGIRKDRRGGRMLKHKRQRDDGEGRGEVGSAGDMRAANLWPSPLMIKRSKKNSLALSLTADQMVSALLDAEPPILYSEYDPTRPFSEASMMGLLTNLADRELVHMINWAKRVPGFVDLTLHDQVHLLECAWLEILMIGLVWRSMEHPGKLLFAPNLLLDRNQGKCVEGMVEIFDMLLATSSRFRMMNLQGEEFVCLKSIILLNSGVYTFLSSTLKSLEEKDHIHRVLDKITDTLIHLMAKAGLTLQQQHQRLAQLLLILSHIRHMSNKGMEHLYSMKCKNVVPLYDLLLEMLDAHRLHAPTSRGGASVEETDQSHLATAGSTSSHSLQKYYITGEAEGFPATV
Summary of the method: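 Luciferase signal from VM7Luc4E2 ERE-reporter cells, co-dosed with test compound and 0.1 nM final 17beta-estradiol for 22 h, read with ONE-Glo.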

[3] = qHTS assay to identify small molecule HDAC inhibitors (AID 1259364);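 also: wild-type HCT-116 cells with endogenous class I/II HDAC activity; top concentration of the series differs between compounds; nearly all actives have a fitted effect of over 45% in size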
Summary of the method: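 HCT-116 wt cells, 1,500/well, overnight attach. Compounds (DMSO) 2 h, 37 °C. HDAC-Glo I/II, 30 min RT. Luminescence.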

[4] = qHTS assay to identify small molecule HDAC inhibitors - cell viability counter screen (AID 1259365); also: series mostly up to about 92 µM; nearly all actives have a fitted effect of over 50% in size
Summary of the method: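 To flag cytotoxic hits, 1,500 wild-type HCT-116 cells per well, plated the day before, receive test compounds for 2hr at 37 C before CellTiter-Glo reagent and a luminescence read.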

[5] = qHTS assay to identify small molecule agonists of the sonic hedgehog signaling (Shh) pathway - cell viability counter screen (AID 1259366); also: nearly all actives have a fitted effect of over 50% in size
Summary of the method: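 Fluorescence from CellTiter-Fluor reports live cells in this counter screen. NIH/3T3-derived Gli1-Luc reporter cells receive test compounds for 24hr at 37C; reagent goes in at 23hr.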

[6] = qHTS assay to identify small molecule antagonists of the sonic hedgehog signaling (Shh) pathway - cell viability counter screen (AID 1259367); also: nearly all actives have a fitted effect of over 55% in size
Summary of the method: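 Viability was read by CellTiter-Fluor fluorescence in the same wells, reagent added 23 hr into compound treatment and incubated 1 hr at 37C. The 3T3 Gli1-Luc reporter cells (2,000/well) received conditioned medium after compound and ran 24 hr.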

[7] = qHTS assay to identify small molecule agonists of the sonic hedgehog signaling (Shh) pathway (AID 1259368; calls by dose curve;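 also: NIH/3T3-derived 3T3Gli1-Luc cells carrying a stable Gli1-driven firefly luciferase reporter; series mostly up to about 92 µM; nearly all actives have a fitted effect of over 15% in size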)
Summary of the method: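 Following a 24 hr incubation with DMSO-dissolved compounds at 37 C, 5% CO2, Gli1-Luc NIH/3T3-derived cells received luciferase reagent for 30 min at room temperature prior to luminescence measurement.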

[8] = qHTS assay to identify small molecule antagonists of the sonic hedgehog signaling (Shh) pathway (AID 1259369; calls by dose curve; also: nearly all actives have a fitted effect of over 45% in size)
Summary of the method: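 Read-out is luminescence from a firefly luciferase gene controlled by the Gli1 response element, in 3T3Gli1-Luc cells pre-incubated 4hr then exposed to compounds and conditioned medium for 24hr.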

[9] = target: Estrogen receptor beta (Homo sapiens) (UniProt Q92731); test: qHTS assay to identify small molecule agonists of the estrogen receptor beta (ER-beta) signaling pathway (AID 1259377; active = well fitted activation curve with a large enough effect in the signal ratio in the repeat runs, not every such curve was filed as active; the % refers to the signal ratio)
Estrogen receptor beta (Homo sapiens), sequence (Q92731 whole entry, looked up): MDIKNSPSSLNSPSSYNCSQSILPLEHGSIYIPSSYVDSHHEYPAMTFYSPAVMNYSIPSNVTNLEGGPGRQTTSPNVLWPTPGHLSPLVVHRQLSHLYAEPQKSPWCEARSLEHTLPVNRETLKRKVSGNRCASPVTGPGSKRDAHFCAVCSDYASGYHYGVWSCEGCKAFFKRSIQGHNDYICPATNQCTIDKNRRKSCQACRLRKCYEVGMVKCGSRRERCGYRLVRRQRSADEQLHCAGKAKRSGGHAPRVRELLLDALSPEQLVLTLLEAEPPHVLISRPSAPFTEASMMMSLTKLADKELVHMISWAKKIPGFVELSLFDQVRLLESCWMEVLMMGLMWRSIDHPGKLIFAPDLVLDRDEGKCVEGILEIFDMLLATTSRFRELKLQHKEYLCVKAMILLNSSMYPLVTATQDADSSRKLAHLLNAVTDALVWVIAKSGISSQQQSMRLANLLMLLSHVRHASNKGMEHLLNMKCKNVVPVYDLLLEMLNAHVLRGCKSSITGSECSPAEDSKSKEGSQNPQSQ
Summary of the method: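 Screening used GripTite ER-beta-UAS-bla cells held in 2% charcoal-stripped FBS medium. After overnight (16 hr) compound incubation at 37C, beta-lactamase activity was detected with a FRET substrate by fluorescence.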

[10] = target: Estrogen receptor beta (Homo sapiens) (UniProt Q92731); test: qHTS assay to identify small molecule antagonists of the estrogen receptor beta (ER-beta) signaling pathway (AID 1259378; active = well fitted inhibition curve with a large enough effect in the signal ratio in the repeat runs, not every such curve was filed as active; the % refers to the signal ratio)
Summary of the method: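 Antagonist mode: compounds added to beta-lactamase reporter HEK293T ER-beta-UAS cells stimulated with E2 (1nM final), 16 hr at 37C. LiveBLAzer B/G FRET substrate, 2 hours room temperature, fluorescence read-out.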

[11] = qHTS assay to identify small molecule agonists of the androgen receptor (AR) signaling pathway in the presence of an antagonist - cell viability counter screen (AID 1259379);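 also: MDA-kb2 human breast cancer cells carrying an MMTV luciferase reporter; series mostly up to about 92 µM; nearly all actives have a fitted effect of over 25% in size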
Summary of the method: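 Each compound was tested at 15 concentrations on MDA-kb2 cells in the presence of 3.0uM nilutamide. Viability was measured by CellTiter-Fluor fluorescence after a 16 hr incubation at 37C in a CO2-free atmosphere.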

[12] = qHTS assay to identify small molecule agonists of the estrogen receptor beta (ER-beta) signaling pathway - cell viability counter screen (AID 1259380); also: nearly all actives have a fitted effect of over 30% in size
Summary of the method: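 Compounds dissolved in DMSO were pin-transferred onto ER-beta-UAS-bla HEK293T cells that had settled 6 hr, and exposure ran 16 hr at 37C. Following the reporter read, CellTiter-Glo luminescence after 30 min at room temperature indicated cytotoxicity.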

[13] = qHTS assay to identify small molecule antagonists of the estrogen receptor beta (ER-beta) signaling pathway - cell viability counter screen (AID 1259382);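 also: HEK293T cells carrying ER-beta-UAS-bla reporter stimulated with estradiol; series mostly up to about 92 µM; nearly all actives have a fitted effect of over 55% in size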
Summary of the method: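 CellTiter-Glo ATP luminescence measured after the LiveBLAzer read in the same wells; ER-beta-UAS-bla HEK293T cells, 16 hr compound treatment with 1nM 17-beta-estradiol agonist at 37C, 5% CO2.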

[14] = target: Estrogen receptor (Homo sapiens) (UniProt P03372); test: qHTS assay to identify small molecule agonists of the estrogen receptor alpha (ER-alpha) signaling pathway in the presence of an antagonist (AID 1259383; calls by dose curve; also: nearly all actives have a fitted effect of over 15% in size; also: potency is read from the fitted curve at half-maximal effect; as to activation: top concentration of the series differs between compounds)
Summary of the method: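 Luminescent ERE-luciferase reporter, VM7Luc4E2 cells (endogenous ER-alpha); 10.0nM ICI-182,780 final; 15-point compound titration; 22hr at 37C; ONE-Glo, 30min RT.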

[15] = qHTS assay to identify small molecule agonists or antagonists of the thyroid stimulating hormone receptor (TSHR) signaling pathway - wild type cell line counter screen (AID 1259384; calls by dose curve)
Summary of the method: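 Counter screen in untransfected Hek293: compounds (15-point titration, triplicate) plus phosphodiesterase inhibitor Ro20-1724 added after 18 h plating; 30 min RT. Intracellular cAMP via competitive d2/cryptate immunoassay, 1 h incubation.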

[16] = target: Thyrotropin receptor (Homo sapiens) (UniProt P16473); test: qHTS assay to identify small molecule antagonists of the thyroid stimulating hormone receptor (TSHR) signaling pathway (AID 1259385; calls by dose curve; also: nearly all actives have a fitted effect of over 20% in size; also: potency is read from the fitted curve at half-maximal effect)
Thyrotropin receptor (Homo sapiens), sequence (P16473 whole entry, looked up): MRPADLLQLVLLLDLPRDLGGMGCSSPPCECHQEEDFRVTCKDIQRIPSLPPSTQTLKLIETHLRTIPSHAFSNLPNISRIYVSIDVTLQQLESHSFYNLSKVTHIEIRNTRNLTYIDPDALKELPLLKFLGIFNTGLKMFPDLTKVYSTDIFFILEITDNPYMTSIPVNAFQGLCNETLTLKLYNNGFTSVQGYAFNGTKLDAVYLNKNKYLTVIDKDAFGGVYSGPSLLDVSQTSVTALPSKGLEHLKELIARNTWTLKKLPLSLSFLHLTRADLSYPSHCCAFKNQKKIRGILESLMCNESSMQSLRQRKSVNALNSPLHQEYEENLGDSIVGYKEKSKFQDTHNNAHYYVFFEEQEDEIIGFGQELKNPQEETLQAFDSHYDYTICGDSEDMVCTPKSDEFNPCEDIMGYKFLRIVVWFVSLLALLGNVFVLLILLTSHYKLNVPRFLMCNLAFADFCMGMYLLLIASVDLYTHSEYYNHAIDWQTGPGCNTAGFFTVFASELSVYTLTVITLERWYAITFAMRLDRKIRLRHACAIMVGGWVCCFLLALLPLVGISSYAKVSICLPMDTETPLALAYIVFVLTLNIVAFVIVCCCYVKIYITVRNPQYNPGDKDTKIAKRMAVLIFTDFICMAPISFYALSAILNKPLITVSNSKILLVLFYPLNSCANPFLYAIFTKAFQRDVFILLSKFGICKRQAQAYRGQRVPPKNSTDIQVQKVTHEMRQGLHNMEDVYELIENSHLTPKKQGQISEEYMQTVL
Summary of the method: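 Antagonist mode: compound-treated TSHR-expressing HEK293 cells were stimulated with 1.5 ng/mL TSH (final) in presence of Ro20-1724 for 30 min at RT. HTRF cAMP detection after 1 h; each compound tested at 15 concentrations, triplicate.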

[17] = qHTS assay to identify small molecule agonists of the estrogen receptor alpha (ER-alpha) signaling pathway in the presence of an antagonist - cell viability counter screen (AID 1259386);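 also: series mostly up to about 92 µM; cells exposed to compounds for 22 h at 37 °C before the viability read; nearly all actives have a fitted effect of over 30% in size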
Summary of the method: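 Using estrogen-depleted VM7Luc4E2 cells, the 15-concentration compound series was applied together with 10.0nM ICI-182,780 and incubated 22hr at 37C/5% CO2. Cell viability was then scored by CellTiter-Fluor.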

[18] = qHTS assay to identify small molecule phospholipidosis (PLD) inducers (AID 1259344; active = well fitted curve in the direction sought with a large enough effect; an effect the other way counts as inactive or inconclusive)
Summary of the method: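 Phospholipid accumulation was scored by imaging: fixed, Hoechst-counterstained HepG2 cells stained with LipidTOX Red after 24 h compound exposure at 37 C. Read-outs were pit count and pit intensity per well or per cell, with amiodarone and DMSO controls.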

[19] = target: Androgen receptor (Homo sapiens) (UniProt P10275); test: qHTS assay to identify small molecule agonists of the androgen receptor (AR) signaling pathway in the presence of an antagonist (AID 1259381; calls by dose curve; also: nearly all actives have a fitted effect of over 15% in size)
Androgen receptor (Homo sapiens), sequence (P10275 whole entry, looked up): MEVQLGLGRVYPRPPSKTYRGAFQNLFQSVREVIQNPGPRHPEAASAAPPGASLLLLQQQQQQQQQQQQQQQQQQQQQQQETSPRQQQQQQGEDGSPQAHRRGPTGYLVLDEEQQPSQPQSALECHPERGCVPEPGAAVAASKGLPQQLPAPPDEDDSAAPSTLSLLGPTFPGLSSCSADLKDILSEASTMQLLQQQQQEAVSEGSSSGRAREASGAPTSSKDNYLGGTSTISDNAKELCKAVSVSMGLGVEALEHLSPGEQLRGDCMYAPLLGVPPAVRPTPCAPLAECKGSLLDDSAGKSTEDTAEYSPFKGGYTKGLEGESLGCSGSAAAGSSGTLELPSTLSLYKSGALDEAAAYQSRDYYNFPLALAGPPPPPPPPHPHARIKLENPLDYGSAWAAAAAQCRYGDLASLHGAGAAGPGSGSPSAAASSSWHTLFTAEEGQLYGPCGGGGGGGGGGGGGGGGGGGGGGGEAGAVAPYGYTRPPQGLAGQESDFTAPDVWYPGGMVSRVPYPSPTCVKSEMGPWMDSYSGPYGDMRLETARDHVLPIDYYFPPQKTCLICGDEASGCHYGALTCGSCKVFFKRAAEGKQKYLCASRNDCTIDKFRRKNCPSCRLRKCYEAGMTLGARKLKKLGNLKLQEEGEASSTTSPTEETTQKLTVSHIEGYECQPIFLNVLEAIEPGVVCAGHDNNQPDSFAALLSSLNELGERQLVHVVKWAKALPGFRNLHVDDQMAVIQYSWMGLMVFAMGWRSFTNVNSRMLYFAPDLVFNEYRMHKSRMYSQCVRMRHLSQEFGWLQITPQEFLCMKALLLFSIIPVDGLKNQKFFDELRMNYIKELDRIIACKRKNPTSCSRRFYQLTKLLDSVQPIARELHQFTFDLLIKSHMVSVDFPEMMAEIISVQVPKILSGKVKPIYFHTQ
Summary of the method: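 Plated MDA-kb2 cells (3,000/well) were pre-incubated 5hr, given nilutamide (3.0uM final) or buffer, then dosed with compounds in DMSO at 15 concentrations. Luciferase activity was quantified by luminescence after 16hr at 37C.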
% is scaled to controls: 0 for no effect and ±100 for the full control effect.

COC(=O)c1ccccc1C
inactive: Potency [1] | Potency [2] | Potency [3] | Potency [4] | Potency [5] | Potency [6] | Potency [7] | Potency [8] | Potency [9] | Potency [10] | Potency [11] | Potency [12] | Potency [13] | Potency [14] | outcome [15] | Potency [16] | Potency [17]

[Cu+]
inactive: Potency [1] | Potency [2] | Potency [3] | Potency [4] | Potency [5] | Potency [6] | Potency [7] | Potency [8] | Potency [9] | Potency [10] | Potency [11] | Potency [13] | outcome [15]

CN1CCN2c3ccccc3Cc3ccccc3C2C1 (centres undefined)
inactive: Potency [1] | Potency [2] | Potency [18] | Potency [3] | Potency [4] | Potency [5] | Potency [6] | Potency [7] | Potency [9] | Potency [11] | outcome [19] | Potency [14] | outcome [15] | Potency [16]

OC[C@@H](O)[C@@H](O)CO
inactive: Potency [1] | Potency [2] | Potency [3] | Potency [4] | Potency [5] | Potency [6] | Potency [7] | Potency [8] | Potency [9] | Potency [10] | Potency [11] | Potency [13] | Potency [14] | outcome [15] | Potency [16] | Potency [17]

C=Cc1cccc(C)c1
inactive: Potency [1] | Potency [2] | Potency [3] | Potency [4] | Potency [5] | Potency [6] | Potency [7] | Potency [8] | Potency [9] | Potency [10] | Potency [11] | Potency [13] | Potency [14] | outcome [15] | Potency [16] | Potency [17]

CC(C)(C)CC(C)(C)c1ccc(Nc2ccc(C(C)(C)CC(C)(C)C)cc2)cc1
inactive: viability change, negative = cytotoxic [1] 0.0791% [at 8.39 µM] | activity change, negative = inhibition [2] -17.9% [at 8.39 µM] | activity change, negative = inhibition [3] -1.65% [at 8.39 µM] | activity change, negative = cytotoxicity [4] 2.64% [at 8.39 µM] | viability change, negative = cytotoxic [5] 3.57% [at 8.39 µM] | viability change, negative = cytotoxic [6] -1.41% [at 8.39 µM] | activity change [7] -0.648% [at 8.39 µM, active compounds read high] | activity change, negative = inhibition [8] -12.5% [at 8.39 µM] | activation [9] -0.0232% [at 8.39 µM] | activity, negative = inhibition [10] -7.19% [at 8.39 µM] | activity change, negative = cytotoxicity [11] 1.22% [at 8.39 µM] | activity change, negative = cytotoxicity [13] -9.43% [at 8.39 µM] | cAMP activity change [15] 6.94% [at 8.39 µM] | activity change, negative = inhibition [16] 1.31% [at 8.39 µM] | activity change, negative = cytotoxicity [17] 1.15% [at 8.39 µM]

C#C[C@]1(OC(C)=O)CC[C@H]2[C@@H]3CCC4=C/C(=N/O)CC[C@@H]4[C@H]3CC[C@@]21CC
active: Potency [14] 2.11 µM | Potency [16] 422 nM
inactive: Potency [1] | Potency [2] | Potency [18] | Potency [3] | Potency [4] | Potency [5] | Potency [6] | Potency [7] | Potency [8] | Potency [9] | outcome [15]
